Among the data in PubChem BioAssay are z-score and composite z-score values, retold here.

Activity calls are given as the source filed them. Unless noted, the rule behind the calls is not given here.

A short description of experiment [1]: HepG2 liver cancer cell viability effects, profiling panel, resazurin fluorescence, 24 h, PK04 Diversity Set (AID 1172). Note: test concentration not given here. As to conditions: higher = more signal.
The nature of experiment [2]: basal S. cerevisiae growth modulation, no modifier, primary screen, OD600, strain BY4716, 24 h, basal condition (AID 1173). The settings on record: OD600, 24 h, higher = more signal, called active from +8 up or from −8 down.
Experiment [3] in a line: MM1S myeloma cell viability, profiling panel, resazurin fluorescence, basal, 24 h, PK04 Diversity Set (AID 1174). Note: test concentration not given here. The settings on record: higher = more signal, called active from +8 up or from −8 down. For orientation: Alamar Blue is a resazurin reagent that responds to reducing activity.
Experiment [4] concerns the target Dihydroorotate dehydrogenase (quinone), mitochondrial (Plasmodium falciparum (isolate 3D7)) (UniProt Q08210). Briefly: PfDHODH enzyme inhibitors, primary screen, biochemical, C-terminal His tag, absorbance 600 nm (AID 1175).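 Note: recombinant parasite enzyme with a five histidine tag at its C terminus; test concentration not given here.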 The settings on record: DCIP absorbance 600 nm, higher = more signal, called active from +8 up or from −8 down.
The nature of experiment [5]: P. aeruginosa biofilm formation inhibitors, primary screen, strain PAO1, LB-PBS medium, absorbance 600 nm (AID 1176). Note: test concentration not given here. As to conditions: P. aeruginosa PAO1 growth/biofilm, A600, 12 h; higher = more signal.
The nature of experiment [6]: S. cerevisiae RM11-1a growth modifiers, primary screen, strain RM11-1a, OD600, basal, 24 h (AID 1177).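 Note: cultures grown under basal conditions with no added stressor; test concentration not given here.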 As to conditions: OD600, 24 h, higher = more signal, called active from +8 up or from −8 down.
Experiment [7] in a line: E. coli acrAB mutant growth effects, primary screen, E. coli filamentation inducers, strain DRC39, OD650, 24 h (AID 1178).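 Note: growth measured as culture turbidity by optical density at 650 nm; test concentration not given here.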 The settings on record: higher = more signal, called active from +8 up or from −8 down.
A short description of experiment [8]: E. coli acrAB mutant growth effects, primary screen, E. coli filamentation inducers, strain DRC39, OD650, 48 h (AID 1179).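 Note: screen aims at cell division blockers that make cells filament.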 The settings on record: E. coli DRC39 delta-acrAB growth, higher = more signal, called active from +8 up or from −8 down.
Experiment [9] is described as follows: RPMI8226 myeloma cell viability, profiling panel, resazurin fluorescence, basal, 24 h, PK04 Diversity Set (AID 1180).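 Note: RPMI8826 multiple myeloma cell line at 5000 cells per well; test concentration not given here.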 The settings on record: higher = more signal.
Experiment [10] concerns the target E3 ubiquitin-protein ligase XIAP (Homo sapiens) (UniProt P98170). Briefly: XIAP binders, primary screen, biophysical, small-molecule microarray, fluorescence 635 nm (AID 1181).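 Note: score merges 667 nm emission and signal to noise over triplicate slides.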 The settings on record: small-molecule microarray binding, higher = more signal.

Sequence of E3 ubiquitin-protein ligase XIAP (Homo sapiens) (P98170 whole entry, looked up): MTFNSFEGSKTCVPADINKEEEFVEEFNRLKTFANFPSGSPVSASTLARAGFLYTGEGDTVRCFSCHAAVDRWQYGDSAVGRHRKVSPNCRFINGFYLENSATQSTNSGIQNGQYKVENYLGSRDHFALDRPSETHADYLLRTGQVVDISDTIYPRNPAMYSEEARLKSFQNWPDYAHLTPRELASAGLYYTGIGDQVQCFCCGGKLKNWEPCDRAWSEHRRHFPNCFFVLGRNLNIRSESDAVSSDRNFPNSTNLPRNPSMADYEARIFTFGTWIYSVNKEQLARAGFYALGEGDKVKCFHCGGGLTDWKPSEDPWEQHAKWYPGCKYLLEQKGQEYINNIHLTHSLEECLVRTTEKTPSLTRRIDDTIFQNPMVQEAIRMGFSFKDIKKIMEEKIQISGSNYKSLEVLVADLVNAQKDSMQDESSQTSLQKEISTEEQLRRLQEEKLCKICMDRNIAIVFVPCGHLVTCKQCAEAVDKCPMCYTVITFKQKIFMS
Sequence of Dihydroorotate dehydrogenase (quinone), mitochondrial (Plasmodium falciparum (isolate 3D7)) (Q08210 whole entry, looked up): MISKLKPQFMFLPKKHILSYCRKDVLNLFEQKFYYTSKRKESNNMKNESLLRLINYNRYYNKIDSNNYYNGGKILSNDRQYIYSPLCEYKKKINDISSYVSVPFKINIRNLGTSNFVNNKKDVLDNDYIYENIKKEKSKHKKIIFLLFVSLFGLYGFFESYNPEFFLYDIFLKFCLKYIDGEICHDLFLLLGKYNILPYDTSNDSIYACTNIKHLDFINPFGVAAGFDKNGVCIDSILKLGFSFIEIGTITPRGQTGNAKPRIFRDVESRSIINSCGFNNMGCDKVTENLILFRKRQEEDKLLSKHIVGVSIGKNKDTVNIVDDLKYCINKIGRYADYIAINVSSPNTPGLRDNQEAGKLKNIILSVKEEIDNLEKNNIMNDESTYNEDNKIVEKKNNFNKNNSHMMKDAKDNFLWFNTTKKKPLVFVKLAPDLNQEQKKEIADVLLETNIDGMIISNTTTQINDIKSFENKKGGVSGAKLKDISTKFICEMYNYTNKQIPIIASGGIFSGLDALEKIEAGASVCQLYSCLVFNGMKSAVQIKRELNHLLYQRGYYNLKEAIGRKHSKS

On to `C=CCN1C(=O)[C@]2(O[C@H](CCO)[C@@H]([Si](C)(C)c3ccc(OC)cc3)[C@@H]2C)c2cc(N3C(=O)COc4ccccc43)ccc21`, for which the z-score in [1] is -5.79; in experiment [2] it was 0.346 (inactive); in [3], -8.88 (active); in [5] it was -0.34 (inactive); in experiment [6], 2.96 (inactive); in experiment [7] it was 1.55 (inactive). Also, the values for the z-score in experiment [8] and in experiment [9] were 0.68 (inactive) and -6.28, respectively. For the same compound, the values for the composite z-score in [4] and in experiment [10] were 0.828 (inactive) and 0.0356, respectively.

With `COCC1C2CC[C@H]3C(OCc4ccc(OC)cc4)OC[C@]4(C)[C@H]3C2=C(CN4C(=O)OC(C)(C)C)[C@H](C)C1COC` (stereo not given in full), the z-score was -0.819 in [1]; -0.316 (inactive) in [2]; -0.79 (inactive) in experiment [3]; 0.796 (inactive) in [5]; -0.688 (inactive) in experiment [6]; -0.705 (inactive) in experiment [7]. Besides, the results for the z-score in experiment [8] and in experiment [9] were 0.286 (inactive) and -0.723, respectively. Further, the composite z-score is -0.566 (inactive) in experiment [4] and 0.441 in experiment [10].

For `CO[C@H]1O[C@H](CO)[C@@H](OC(=O)Nc2ccc(C#N)cc2)[C@@H]2OC(=O)[C@H](Cc3cccc(Br)c3)C/C=C/C[C@@H](Cc3cccc(Br)c3)C(=O)O[C@@H]12`, the z-score was -1.39 in [1]; -0.253 (inactive) in [2]; -3.14 (inactive) in experiment [3]; 1.23 (inactive) in experiment [5]; 0.99 (inactive) in experiment [6]; 0.295 (inactive) in [7]. Also, the z-score is 0.432 (inactive) in [8] and -2.37 in experiment [9]. The figures for the composite z-score in [4] and in experiment [10] were -0.631 (inactive) and -0.355, respectively.

With `COC(=O)[C@@]1(Cc2ccc(F)cc2)[C@H]2c3cc(C(=O)N4CCCC4)n(CC4CC4)c3C[C@H]2CN1C(=O)c1ccccc1`, the z-score in experiment [1] was -1.57; in experiment [2], -0.443 (inactive); in experiment [3], -1.65 (inactive); in experiment [5], 0.495 (inactive); in experiment [6], 0.056 (inactive); in [7], -0.688 (inactive). Further, the figures for the z-score in experiment [8] and in experiment [9] were -0.64 (inactive) and -2.11, respectively. The composite z-score is -0.559 (inactive) in experiment [4] and 0.705 in experiment [10].

On to `COc1cc2c(cc1O)C(c1ccc(CN3CCCC3)cc1)N(C)CC2` (stereo not given), for which the z-score in experiment [1] is -0.392; in experiment [2], 0.447 (inactive); in experiment [3], -1.36 (inactive); in experiment [5], -0.255 (inactive); in [6] it was 0.697 (inactive); in [7] it was 0.0615 (inactive). In addition, the values for the z-score in experiment [8] and in experiment [9] were 0.382 (inactive) and -0.891, respectively. Also, the composite z-score was -0.65 (inactive) in [4] and 0.415 in experiment [10].

On to `Nc1cc(Br)ccc1C(=O)O`, for which the z-score in experiment [1] is 0.615; in [2], -0.811 (inactive); in experiment [3], 1.11 (inactive); in experiment [5], -0.612 (inactive); in experiment [6] it was -0.127 (inactive); in [7], 0.37 (inactive). Also, the z-score in experiment [8] is -0.138 (inactive); in experiment [9], 1.29. In addition, the composite z-score is -0.627 (inactive) in [4] and 0.0837 in [10].

In the case of `[N-]=[N+]=NC[C@H](Cc1ccccc1)NC(=O)c1ccccc1`, the z-score in experiment [1] is 0.198; in experiment [2], -3.7 (inactive); in [3], 1.46 (inactive); in [5], -0.382 (inactive); in experiment [6] it was -0.401 (inactive); in experiment [7], 0.487 (inactive). For the same compound, the z-score in experiment [8] is 0.352 (inactive); in experiment [9], 0.839. Further, the composite z-score in experiment [4] was -0.178 (inactive); in [10], -0.394.

`COc1ccc([Si](C)(C)[C@H]2[C@H](CCO)O[C@@]3(C(=O)N(Cc4ccccc4)c4ccc(N5C(=O)c6ccccc6Oc6ccccc65)cc43)[C@@H]2C)cc1`: the z-score is -1.6 in experiment [1]; 1.09 (inactive) in experiment [2]; -4.24 (inactive) in experiment [3]; 2.38 (inactive) in experiment [5]; 3.48 (inactive) in experiment [6]; 0.0105 (inactive) in experiment [7]. In addition, the z-score in experiment [8] is -0.615 (inactive); in experiment [9] it was -3.34. Besides, the values for the composite z-score in experiment [4] and in experiment [10] were 0.906 (inactive) and -0.172, respectively.

For the compound `O=C1O[C@H](c2ccccc2)[C@H](c2ccccc2)N2[C@H]1[C@@H](C(=O)N1CCCCCCC1)[C@]1(C(=O)Nc3ccc(C#CC4(O)CCCCCC4)cc31)[C@H]2c1ccc(O)cc1`, the z-score is 0.114 in experiment [1]; -0.101 (inactive) in [2]; -0.5 (inactive) in experiment [3]; 0.875 (inactive) in experiment [5]; 0.74 (inactive) in experiment [6]; 0.799 (inactive) in experiment [7]. Also, the z-score in experiment [8] was 0.163 (inactive); in experiment [9], 0.295. The composite z-score in experiment [4] is 0.0579 (inactive); in experiment [10], 0.322.

On to `COc1ccc([Si](C)(C)[C@H]2[C@H](CC(=O)N3CCC[C@H]3CO)O[C@@]3(C(=O)N(Cc4ccc(N5CCC5=O)cc4)c4ccccc43)[C@@H]2C)cc1`, for which the z-score in experiment [1] is -1.39; in [2], -0.942 (inactive); in experiment [3], -1.7 (inactive); in [5], 1 (inactive); in experiment [6], 0.194 (inactive); in [7] it was -1.17 (inactive). In addition, the z-score in [8] was -1.29 (inactive); in experiment [9] it was -0.944. Moreover, the composite z-score was -5.46 (inactive) in [4] and -0.0339 in [10].

Consider `CCOC(=O)C1=CC[C@@H](c2ccccc2)N(S(=O)(=O)c2ccc(C)cc2)[C@H]1c1cccc(OC)c1`, for which the z-score in [1] is 0.0088; in experiment [2], 2.25 (inactive); in [3], -0.387 (inactive); in experiment [5], 0.325 (inactive); in experiment [6], 1.21 (inactive); in experiment [7], -0.577 (inactive). In addition, the figures for the z-score in experiment [8] and in experiment [9] were 0.244 (inactive) and -1.22, respectively. Moreover, the composite z-score is -0.777 (inactive) in experiment [4] and -0.022 in experiment [10].

Turning to `CC(C)c1ccc(NN2C(C(O)Cc3ccccc3)C=CC3C(=O)N(c4ccccc4)C(=O)C32)cc1` (stereo not given), the z-score was -1.93 in [1]; -1.02 (inactive) in [2]; -1 (inactive) in experiment [3]; 0.683 (inactive) in experiment [5]; 0.269 (inactive) in experiment [6]; -1.12 (inactive) in [7]. The figures for the z-score in [8] and in experiment [9] were -1.07 (inactive) and -0.807, respectively. For the same compound, the results for the composite z-score in experiment [4] and in experiment [10] were -0.335 (inactive) and 0.0989, respectively.

Turning to `COc1ccc([Si](C)(C)[C@@H]2[C@@H](CCn3cc([C@H](O)c4ccccc4)nn3)O[C@]3(C(=O)N(c4ccccc4)c4ccccc43)[C@H]2C)cc1`, the z-score in experiment [1] is -2.07; in [2], -0.284 (inactive); in [3], -3.04 (inactive); in [5] it was 1.08 (inactive); in [6], 0.77 (inactive); in experiment [7], -0.434 (inactive). The z-score in [8] was -0.502 (inactive); in experiment [9], -3.15. Besides, the figures for the composite z-score in experiment [4] and in [10] were -0.204 (inactive) and -0.131, respectively.
